From PubChem
NCOA1 inh = inhibits human SRC1 coactivator; Q15788; HEK293 GAL4-SRC1 luciferase reporter, luminescence; 360,000 tested, 0.12% active; inhibition, % at 3.6 µM;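 active means inhibition above the campaign mean plus 3 SD, with each screening campaign given its own cutoff, cut at about 60% in these data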;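 further: 0% = DMSO treated cells and 100% = gossypol at 36 µM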
Target sequence (Q15788 whole entry, looked up, the tested form may be a part): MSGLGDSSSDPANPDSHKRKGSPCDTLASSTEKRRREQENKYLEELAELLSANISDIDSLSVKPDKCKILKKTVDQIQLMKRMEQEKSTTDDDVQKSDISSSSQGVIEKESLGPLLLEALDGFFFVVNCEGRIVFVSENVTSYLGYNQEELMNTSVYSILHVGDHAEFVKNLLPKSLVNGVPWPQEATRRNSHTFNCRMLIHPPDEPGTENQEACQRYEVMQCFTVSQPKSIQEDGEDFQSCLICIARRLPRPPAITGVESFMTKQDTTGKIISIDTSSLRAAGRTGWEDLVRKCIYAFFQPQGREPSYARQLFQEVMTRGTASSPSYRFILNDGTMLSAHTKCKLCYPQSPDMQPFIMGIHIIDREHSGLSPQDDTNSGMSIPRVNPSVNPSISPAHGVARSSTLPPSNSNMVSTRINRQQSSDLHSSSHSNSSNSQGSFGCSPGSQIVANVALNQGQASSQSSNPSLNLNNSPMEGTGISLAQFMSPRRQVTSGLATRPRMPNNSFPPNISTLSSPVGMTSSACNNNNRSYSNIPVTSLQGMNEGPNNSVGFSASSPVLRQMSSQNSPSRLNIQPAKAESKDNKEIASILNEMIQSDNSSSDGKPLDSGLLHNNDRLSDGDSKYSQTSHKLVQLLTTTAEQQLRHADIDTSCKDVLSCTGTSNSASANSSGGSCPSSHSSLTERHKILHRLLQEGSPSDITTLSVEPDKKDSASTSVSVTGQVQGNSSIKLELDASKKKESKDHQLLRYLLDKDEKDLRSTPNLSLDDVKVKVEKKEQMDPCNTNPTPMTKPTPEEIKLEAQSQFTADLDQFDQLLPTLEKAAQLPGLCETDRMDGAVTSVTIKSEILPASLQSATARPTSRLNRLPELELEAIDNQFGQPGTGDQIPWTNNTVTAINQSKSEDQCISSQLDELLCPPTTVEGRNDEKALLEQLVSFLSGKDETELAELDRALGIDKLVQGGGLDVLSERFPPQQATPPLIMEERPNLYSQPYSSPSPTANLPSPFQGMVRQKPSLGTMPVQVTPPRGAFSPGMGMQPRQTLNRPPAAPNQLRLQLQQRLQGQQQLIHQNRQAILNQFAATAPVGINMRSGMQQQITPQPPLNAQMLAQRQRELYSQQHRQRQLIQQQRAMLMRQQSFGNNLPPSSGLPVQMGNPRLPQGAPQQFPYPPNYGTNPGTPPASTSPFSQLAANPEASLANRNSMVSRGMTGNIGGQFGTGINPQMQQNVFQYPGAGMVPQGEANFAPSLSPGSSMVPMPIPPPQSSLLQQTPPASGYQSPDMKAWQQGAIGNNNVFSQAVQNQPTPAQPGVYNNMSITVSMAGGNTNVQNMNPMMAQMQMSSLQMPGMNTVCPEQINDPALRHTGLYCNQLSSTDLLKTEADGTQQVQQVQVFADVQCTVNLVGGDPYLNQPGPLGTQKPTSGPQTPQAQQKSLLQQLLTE
SRC3 inh = inhibits human SRC3 coactivator | Q9Y6Q9 | inhibition, % at 3.6 µM | HEK293 GAL4-SRC3 luciferase reporter, luminescence | AID 588352 | 360,000 tested, 0.17% active;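 active means inhibition above a per-campaign cutoff, the mean of all compounds plus 3 SD, cut at about 60% in these data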;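 further: 0% = DMSO-treated cells and 100% = gossypol-treated cells at 36 µM; higher means less SRC3-driven luciferase light from the GAL4 reporter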
NR2F2 inh = NR2F2 (human) inhibition, primary screen; AID 686940; 370,000 tested, 0.7% active; inhibition, % at 8.6 µM; HEK293T NGFI-A luciferase reporter, luminescence; P24468;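 active means inhibition above a per-plate cutoff, mean inhibition of test wells between control levels plus 3 SD, cut at about 38% in these data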;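 further: cells cotransfected with COUP-TFII expression vector driving the NGFI-A reporter; 0% = median of COUP-TF2 test wells and 100% = reporter-only cells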
GalR3 antagonist = human GalR3 antagonism. AID 651719. 360,000 tested, 0.44% active. O60755. HEK293 GalR3-CNG cAMP membrane potential fluorescence; galR3 body fused to GalR1 C-terminus. inhibition, % at 3 µM;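 active means inhibition above the screen-wide average plus 3 SD, cut at about 13% in these data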;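 further: forskolin and galanin both at EC90 stimulate the cells; cAMP rise reported by CNG channel membrane potential dye signal; 0% = forskolin plus galanin with DMSO and 100% = forskolin alone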
NR5A2 inv ag = inverse agonists of human LRH-1 (NR5A2) | AID 602396 | 360,000 tested, 0.13% active | inhibition, % at 3.6 µM | HEK293T StAR-luciferase reporter, LRH-1 transfected, 24 h;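 active means inhibition above the mean inhibition of all tested compounds plus 3 SD, cut at about 73% in these data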;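 further: 0% = DMSO wells and 100% = reporter-only cells lacking LRH-1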
SRC2 inh = human SRC2 (NCOA2) inhibition. HEK293 GAL4-SRC2 luciferase reporter, luminescence. inhibition, % at 9 µM. 370,000 tested, 0.17% active. AID 651957;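 active means inhibition above the mean inhibition of all tested compounds plus 3 SD, set per campaign, cut at about 52% in these data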;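 further: 0% = DMSO treated cells and 100% = cells given Gossypol at 36 µM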
* hit, by the source's call; i = inactive; . = no result given. Sampled rows, rich in hits. Any-hit rate of the full collection: about 1.1%.

SMILES | NCOA1 inh | SRC3 inh | NR2F2 inh | GalR3 antagonist | NR5A2 inv ag | SRC2 inh
COC(=O)[C@]12C[C@H](CC(=O)NCc3cccc(C(F)(F)F)c3)C(=O)N(CCc3ccc(OC)c(OC)c3)C1=C[C@H](COCc1ccccc1)O[C@@H]2C | . | . | -14 | . | . | 11
C[C@H](O)[C@@H]1C(=O)N2CCc3c([nH]c4cccc(-c5ccccc5)c34)[C@@H]2C[C@@H]1N(C)C(=O)c1ccccc1 | . | . | -11 | -7 | . | 17
CCCNC(=O)c1cn(CC)c2cc(N3CCN(C(=O)c4ccco4)CC3)c(F)cc2c1=O | -17 | 4 | 17 | 1 | 8 | -14
Cc1ccc(/C=C2\SC(=S)N(CCCC(=O)Nc3ccc(O)cc3)C2=O)cc1 | 23 | 47 | 31 | -2 | 9 | 67*
c1ccn2cc(-c3ccc4c(c3)OCCO4)nc2c1 | -65 | -49 | 6 | -3 | -74 | 0
CCN(CC)c1ccc(/C=N/NC(=O)c2c(Cl)cnn2C)c(O)c1 | 22 | 76* | -33 | -1 | 42 | 13
N#Cc1sc2nccc(Nc3ccccc3)c2c1N | 72* | 64* | 36 | -1 | 42 | 42
Cc1ccnc(NC(=S)N2CCC(Nc3cccc(C(F)(F)F)c3)CC2)c1 | . | . | -6 | . | . | .
CCN1CCCCC(NC(=O)c2ccccc2)C1=O (stereo not drawn) | . | . | -10 | . | . | -28
COc1cccc(CNC(=O)[C@H]2CCCN2C(=O)[C@H]2CCCN2C(=O)c2ccccc2)c1 | . | . | 14 | -6 | . | 7
O=C(N/N=C/c1cc(Br)ccc1O)c1ccncc1 | 38 | 70* | -15 | -5 | 11 | 8
O=C(CSc1nnc(-c2ccccc2)n1-c1ccc(Cl)cc1)NN=Cc1c[nH]c2ccccc12 | . | . | 0 | . | . | 4
CCNC(=O)Nc1ccc2c(c1)C(=O)N(C)[C@H]1CC[C@H](CC(=O)N[C@H](C)c3ccccc3)O[C@@H]1CO2 | . | . | 8 | . | . | 4
O=c1c2ccccc2nc(N/N=C/c2c(O)ccc3ccccc23)n1O | 67* | 74* | 32 | -3 | 84* | 18
O=C(Nc1ccc(C(F)(F)F)cc1)OC1CC2CC1[C@H]1CCCCN1[C@H]2Cc1ccccc1 (stereo partly drawn) | . | . | -6 | . | . | 1
CC(=O)N(Cc1ccc(F)cc1)C1=C(NCc2ccccc2)C(=O)c2ccccc2C1=O | 24 | 63* | . | . | 40 | .
Cc1ccc(/C=C2\SC(=S)N(CCCC(=O)Nc3ccccc3C(=O)O)C2=O)cc1 | 23 | 18 | 15 | 2 | 5 | 66*
NC(=O)COC(=O)c1cccnc1Nc1ccccc1F | 2 | -2 | -8 | 5 | 2 | 2
COc1cccc(OC)c1NC(=O)OCCN1CCCC12CCC(c1ccccc1)CC2 (stereo not drawn) | . | . | -17 | . | . | .
CCOc1cc2c(cc1OCC)C(c1ccc(OC)cc1)N(c1ccccc1)C(=O)C2 (stereo not drawn) | -28 | -33 | 3 | 4 | 76* | -21
O=C(C1CCC(CNS(=O)(=O)c2cccs2)CC1)N1CCCCC1 (stereo not drawn) | -3 | 11 | 14 | 4 | -4 | 10
C/C(=C\c1ccccc1F)C(=O)c1c(C)cc(C)[nH]c1=O | -13 | -3 | 15 | -10 | 14 | 5
CCCC(=O)NC(c1ccc(C)cc1)c1ccc2cccnc2c1O (stereo not drawn) | 65* | 68* | . | . | 85* | .
COc1ccc(S(=O)(=O)N2CCOCC2)cc1NC(=O)CCNC(=O)c1ccc(Br)cc1 | 44 | 31 | -6 | -5 | 82* | 57*
Cc1cc(=O)[nH]c2c(C)cc(S(=O)(=O)NCc3ccccc3)cc12 | -10 | 18 | -4 | 1 | 3 | -2
SMILES | NCOA1 inh | SRC3 inh | NR2F2 inh | GalR3 antagonist | NR5A2 inv ag | SRC2 inh
COc1cc(OC)c(C#N)c(S(=O)(=O)Cc2ccccc2)c1 | -4 | 9 | 0 | -5 | 8 | 0
O=C(CCN1C(=O)c2ccccc2S1(=O)=O)Nc1ccc2c(c1)OCCO2 | 5 | 17 | 12 | -2 | -12 | -23
NCCc1nnc(SCc2c(Cl)cccc2Cl)o1 | -5 | 17 | 4 | -4 | -12 | -26
COc1ccc(C2C3=C(CC(C)(C)CC3=O)Nc3cc4c(cc32)OCO4)cc1 (stereo not drawn) | 5 | -11 | 6 | -3 | 13 | -3
O=C(O)CCCCCCCCCCC1CCC(O)C1O (stereo not drawn) | 6 | 20 | 41* | -2 | 5 | 40
Cc1ccccc1OCCn1cc(C(=S)N2CCCC2)c2ccccc21 | 0 | 3 | 1 | -4 | -25 | -15
COCCCNC(=S)N1CCN(c2nc(-c3ccc(F)cc3)cs2)CC1 | -29 | 17 | 12 | -10 | -2 | 10
COc1cccc2c1C(=O)c1c(O)c3c(c(O)c1C2=O)C[C@@](O)(C(=O)CO)C[C@@H]3O[C@H]1C[C@H](N)[C@@H](O)[C@H](C)O1 | -33 | -2 | . | . | 89* | .
CC(C)(C)C(=O)OC12CCCN(C1)/C(=C/c1cccc(Cl)c1)C2 (stereo not drawn) | . | . | 8 | . | . | 10
CCOC(=O)c1ccc(-c2ccc(N3C(c4cccc(OC)c4)=Cc4ccc(F)cc4C3CC(C)=O)cc2)cc1F (stereo not drawn) | . | . | 16 | -5 | 21 | 60*
O=c1ccc2ccccc2c2ccccc12 | 64* | 75* | 1 | 4 | 93* | 70*
C=CC(=O)Nc1ccc(Nc2nc(NC3CCC(N(C)C)CC3)nc3c2ncn3C(C)C)cc1 (stereo not drawn) | 86* | 84* | . | . | 97* | .
CC[C@@H](CCCc1ccc(OC)cc1)CCC(=O)N(c1ccccc1)c1ccccc1 | . | . | 19 | . | . | 9
Nc1ccc(-c2cnc(N)c(C(=O)c3cccnc3)n2)cn1 | 69* | 70* | . | . | 52 | .
Cc1nc(C)c(C(=O)NCc2ccc(Cl)cc2)o1 | 19 | 25 | . | . | -12 | .
CN(C)c1ccc(C=c2c3ccccc3n3c2c2ccccc2[n+]3C)cc1 | 13 | 34 | 51* | -4 | 73* | 1
CC1(C)CC2(CC(c3ccccc3)Oc3cc(O)ccc32)NC(=S)N1 (stereo not drawn) | -8 | 10 | -7 | -1 | 15 | 5
CCc1ccc(-c2nc(CSCC(=O)NC3CC3)c(C)o2)cc1 | 19 | 20 | 22 | -9 | 18 | 56*
COc1cccc(N(C(=O)CCl)C(C(=O)NCCc2ccccc2)c2cccs2)c1 (stereo not drawn) | 28 | 68* | 7 | -5 | 26 | 61*
CC(=O)Nc1cccc(-c2csc(Nc3cc(C)ccn3)n2)c1 | -62 | -70 | -35 | -4 | -127 | -28
C=C(NC(=O)C(=C)NC(=O)c1csc(C2=NC3c4csc(n4)C4NC(=O)c5csc(n5)C(C(C)(O)C(C)O)NC(=O)C5CSC(=N5)/C(=C/C)NC(=O)C(C(C)O)NC(=O)c5csc(n5)C3(CC2)NC(=O)C(C)NC(=O)C(=C)NC(=O)C(=C)NC(=O)C(C(C)C)NC2C=Cc3c(C(C)O)cc(nc3C2O)C(=O)OC4C)n1)C(N)=O (stereo not drawn) | -90 | -44 | 42* | -2 | -29 | 12
COC(=O)[C@]12C[C@H](CC(=O)NCC34CC5CC(CC(C5)C3)C4)C(=O)N(Cc3cccc4ccccc34)C1=C[C@H](C(C)C)O[C@@H]2C1CC1 | . | . | 6 | . | . | 20
CCOC(=O)c1[nH]c2c(c1C)C(=O)CC(c1ccc(OC)c(OC)c1)C2 (stereo not drawn) | 10 | 12 | 11 | 1 | 2 | -30
